In PubChem BioAssay (Tox21):
Records with an inconclusive call do not appear. Entries that show only a call come without a potency. Calls of active or inactive are those of the source. The call rests on the fitted dose curve; in most records, active means well fitted cell-killing curve with a large enough effect in the repeat runs; inconclusive means weak or mixed curves, or effect the other way; inactive means flat fitted curve, though single readings scatter.

Test: qHTS RealTime-Glo MT Cell Viability Assay in HEK293 cells - 16 hour (AID 1224872); further: top concentration of the series differs between compounds; nearly all actives have a fitted effect of over 50% in size
Settings: RealTime-Glo luminescence; series mostly up to 76.8 µM
Excerpt: National Center for Advancing Translational Sciences [NCATS]
NIH Chemical Genomics Center [NCGC]
U.S. Environmental Protection Agency [EPA]
National Institutes of Environmental Health Sciences [NIEHS]
National Toxicology Program [NTP]
U.S. Food and Drug Administration [FDA]
Measure of cell viability is critical in the cell-base assay. Analysis of cell viability is necessary for the characterization of cell responses to cytotoxic drugs and environmental stress. A RealTime-Glo MT Cell Viability Assay to monitor cell viability in real time of continues cell culture during 40 hours of compound treatment was used to screen Tox21 10K library compounds in Hek293 cells. The RealTime-Glo MT Cell Viability Assay is a nonlytic, homogeneous, bioluminescent method to measure cell viability in real time using a simple, plate-based method. The assay involves adding NanoLuc luciferase and a cell-permeant prosubstrate to cells in culture. Viable cells reduce the proprietary prosubstrate to generate a substrate for NanoLuc luciferase. This substrate diffuses from cells into the surrounding culture medium, where it is rapidly used by the NanoLuc Enzyme to produce a luminescent signal. The signal correlates with the number of viable cells, making the assay well suited for cytotoxicity studies.
Tox21 Assay Protocol Summary:
The mixture of Hek293 cell suspension and reagents were dispensed at 600cells/6 ul/well in 1536-well tissue culture treated black solid bottom plates using a Multidrop dispenser. After the assay plates were incubated at a 37 C/5% CO2 incubator for 5 hours, 23 nL of compounds dissolved in DMSO, positive and negative controls was transferred to the assay plate by a pintool work station. The plates were incubated at 37 C for 40 hours. The luminescence intensity were measured at 0h, 8h, 16h, 24h, 32h and 40h time points using ViewLux plate reader during compound treatment.
With `CC(C)(C)c1ccc(OCC2CO2)cc1` (stereo not given) the Potency was “inactive”.
In the case of `COCCO`, the Potency is reported as “inactive”.
In the case of `SC1CCCC1`, the Potency is reported as “inactive”.
In the case of `COc1cc(C(C)(C)C)c(O)c(C(C)(C)C)c1`, the Potency is reported as “inactive”.
With `C[Si](C)O[Si](C)(C)O[Si](C)(C)O[Si](C)C` the Potency was “inactive”.
In the case of `CN(C)C/C=C(/c1ccc(Br)cc1)c1cccnc1`, the Potency is reported as “inactive”.
In the case of `CC(C)NCC(O)c1cc(O)cc(O)c1` (stereo not given), the Potency is reported as “inactive”.
In the case of `O=c1[nH]cnc2ccccc12`, the Potency is reported as “inactive”.
With `CCOc1ccc(NC(=O)CC(C)=O)cc1` the Potency was “inactive”.
For `Cc1cc(CC(=O)O)c(C)n1-c1ccc(Cl)cc1`, the Potency was “inactive”.
With `CC(C)CCCCCCOC(=O)c1ccc(C(=O)OCCCCCCC(C)C)c(C(=O)OCCCCCCC(C)C)c1` the Potency was “inactive”.
For `CCCCCCCCCCCCCCCBr`, the Potency was “inactive”.
For `CC(C(=O)O)c1ccc(-c2ccccc2)c(F)c1` (stereo not given), the Potency was “inactive”.
For `CCOc1cc(OCC)c(C(=O)CCC(=O)O)cc1OCC`, the Potency was “inactive”.
With `NC[C@H]1O[C@H](O[C@H]2[C@H](O)[C@@H](O[C@H]3O[C@H](CO)[C@@H](O)[C@H](N)[C@H]3O)[C@H](N)C[C@@H]2N)[C@H](O)[C@@H](O)[C@@H]1O` the activity change, negative = cytotoxicity was 8.96% [at 6.97 µM] (inactive).
For `NCCCOCCOCCOCCCN`, the Potency was “inactive”.
With `Cc1occc1S` the Potency was “inactive”.
In the case of `CN(C)CC[C@@H](c1ccc(Br)cc1)c1ccccn1`, the Potency is reported as “inactive”.
With `CC[C@H](C)[C@@H](C(=O)O)n1sc2ccccc2c1=O` the Potency was “inactive”.
In the case of `C=CC(C)(CCC=C(C)C)OC(=O)c1ccccc1` (stereo not given), the Potency is reported as “inactive”.
In the case of `Cc1c(Cn2ccnc2)c2ccccc2n1CCC(=O)O`, the Potency is reported as “inactive”.
With `CCCCCC(CO)CCC` (stereo not given) the Potency was “inactive”.
With `NC(=S)N/N=C/c1cccnc1` the Potency was “inactive”.
For `N#Cc1c(F)cccc1F`, the Potency was “inactive”.
For `O=C(O)COC(=O)Cc1ccccc1Nc1c(Cl)cccc1Cl`, the Potency was “inactive”.
With `c1ccc(CNCc2ccccc2)cc1` the Potency was “inactive”.
For `CCCCCCOC(=O)CCC`, the Potency was “inactive”.
In the case of `CCc1nn(C2CCCCC2)c2cc(C3(C#N)CCC(C(=O)O)CC3)ccc12` (stereo not given), the Potency is reported as “inactive”.
With `Cn1c(=O)c2c(ncn2CC(O)CO)n(C)c1=O` (stereo not given) the Potency was “inactive”.
For `COc1ccc(OC)c(OC)c1`, the Potency was “inactive”.
In the case of `CCCc1ccccc1`, the Potency is reported as “inactive”.
With `Cl/C(=C\n1cncn1)c1ccc(Cl)cc1Cl` the Potency was “inactive”.
With `CC(C)c1ccc2c(C(C)C)cc(C(C)C)c(S(=O)(=O)O)c2c1` the Potency was “inactive”.
For `O=C(O)Cn1c(C(=O)Nc2nc(-c3ccccc3Cl)cs2)cc2ccccc21`, the Potency was “inactive”.
With `S=C(S)NCCNC(=S)S` the Potency was “inactive”.
With `CC(=O)/C(C)=C/C1C(C)=CCCC1(C)C` (stereo not given) the Potency was “inactive”.
With `COc1ccc([C@@H]2Sc3ccccc3N(CCN(C)C)C(=O)[C@@H]2OC(C)=O)cc1` the Potency was “inactive”.
For `NCc1ccccc1`, the Potency was “inactive”.
With `CC(C)CCCC(C)CCO` (stereo not given) the Potency was “inactive”.
With `O=[N+]([O-])c1cccc(Cl)c1Cl` the Potency was “inactive”.
